High-throughput results: PubChem, several laboratories
Glyco luc inh – N-linked glycosylation inhibition | D54 ERlucT glycosylation luciferase reporter, 24 h; percent of 100 nM tunicamycin response | reporter increase, % at 12.5 µM | AID 588692 | actives 0.23% (n = 360,000);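 active = mean luciferase reporter signal, scaled so untreated is 0 and the glycosylation-blocking control 100, at or above a set limit in every replicate; inconclusive = mean reaches the limit but not every replicate does; inactive = mean below the limit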;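 also: luciferase carries N-glycosylation sites so blocking glycosylation raises the light; 0% = median of neutral control wells and 100% = median of 100 nM tunicamycin wells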
RAD52 anneal inh – inhibitors of human RAD52 DNA annealing; recombinant RAD52 DNA annealing, FRET fluorescence; inhibition, % at 18.7 µM; actives 0.46% (n = 360,000);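 active = every replicate showing at least 50% inhibition; inconclusive = mean inhibition at least 50% but not in every replicate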
NRP1-CendR mod – alters CendR peptide binding to human NRP-1; FAM-RPARPAR peptide binding to NRP-1, fluorescence polarization; inhibition, % at 25 µM; actives 0.85% (n = 360,000); AID 602438;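 active = inhibition or corrected inhibition above about 18%, plus a signal ratio from 0.5 to 1.5, limit read from the data, passing the limit was not always enough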
FID counter – counter-screen for HCV NS3 helicase inhibitors: DNA intercalator displacement. inhibition, % at 7.9 µM. DNA fluorescent intercalator displacement, fluorescence. actives 0.17% (n = 290,000); in the data active = inhibition above about 37%;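 also: 0% = vehicle and 100% = reference compound; higher means more ethidium bromide displaced from hairpin DNA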
RAD54 inh – RAD54 (human) branch migration inhibition | RAD54 Holliday junction branch migration, FAM/BHQ fluorescence | actives 0.14% (n = 360,000) | Q92698 | inhibition, % at 10.4 µM;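 active = mean normalized replicate activity at least 40 and at least half of replicates scoring 40 or more; inconclusive = only one of the two criteria met; inactive = mean below 40 and under half of replicates reaching 40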;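 also: 0% = median of neutral control wells and 100% = median of positive control wells; inhibitors cause a drop in the FAM fluorescence signal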
Target sequence (Q92698 whole entry, looked up): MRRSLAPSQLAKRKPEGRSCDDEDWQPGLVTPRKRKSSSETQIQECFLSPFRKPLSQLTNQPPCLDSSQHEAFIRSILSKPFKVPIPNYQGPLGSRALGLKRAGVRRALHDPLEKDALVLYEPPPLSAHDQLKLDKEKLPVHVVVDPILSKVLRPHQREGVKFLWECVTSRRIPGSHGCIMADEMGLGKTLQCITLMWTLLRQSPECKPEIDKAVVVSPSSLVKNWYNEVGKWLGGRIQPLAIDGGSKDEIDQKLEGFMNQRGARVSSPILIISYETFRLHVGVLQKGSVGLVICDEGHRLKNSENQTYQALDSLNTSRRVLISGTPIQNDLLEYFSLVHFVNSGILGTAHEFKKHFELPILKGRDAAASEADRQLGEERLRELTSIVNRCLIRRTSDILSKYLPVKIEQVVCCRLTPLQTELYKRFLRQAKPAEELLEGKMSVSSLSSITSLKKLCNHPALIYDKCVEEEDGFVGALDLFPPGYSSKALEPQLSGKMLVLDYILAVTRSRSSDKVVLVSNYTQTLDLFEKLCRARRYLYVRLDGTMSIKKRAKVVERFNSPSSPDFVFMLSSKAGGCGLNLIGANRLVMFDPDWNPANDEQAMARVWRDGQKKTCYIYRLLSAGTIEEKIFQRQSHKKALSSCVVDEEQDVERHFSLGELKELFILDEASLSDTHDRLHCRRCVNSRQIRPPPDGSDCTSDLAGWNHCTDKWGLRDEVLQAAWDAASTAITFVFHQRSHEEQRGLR
miR122 inh – blocks miR-122 activity in Huh7 sensor cells | activation (reporter increase), % at 12.5 µM | actives 0.3% (n = 340,000) | Huh7 miR-122 Renilla luciferase sensor, 48 h; neutral wells = 0, positive control = 100 | AID 602342;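 active = mean replicate activation score at least 90 and every replicate individually at or above 90; inconclusive = only one of the two criteria met; inactive = neither criterion met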;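 also: higher luciferase means less miR-122 activity so hits act as miR-122 inhibitors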
DNA binder FP – counter-screen for RAD52 inhibitors: DNA binding compounds; shares compounds with RAD52 anneal inh; AC50, µM; actives 8% (n = 1,000); Salmon sperm DNA/acridine orange FP displacement;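 active = fitted half-maximal concentration for signal loss at or below twice the highest dose tested, in every separate run, actives reach about 64 µM in these data; inconclusive = runs disagree, or flat partial signal loss, or poor fit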
* = called active by the depositor; i = inactive; ? = inconclusive; · = no result shown; [ ] = dose if it differs, or a comment. Shown are actives, neighbours in structure and some others; about 1.5% of the full set was active somewhere.

SMILES	Glyco luc inh	RAD52 anneal inh	NRP1-CendR mod	FID counter	RAD54 inh	miR122 inh	DNA binder FP
O=c1ccn([C@@H]2O[C@H](CNCc3cccc4c3sc3ccccc34)[C@@H](O)[C@H]2O)c(=O)[nH]1	2.2	62.1*	4.3	·	8.1	-5.8	i
Cc1ccc2c(c1)C(=O)N1[C@H]3c4cc(C)ccc4OC[C@@H]3[C@H](c3ccccc3)[C@]1(C)C(=O)N2	23.6	-13.3	6.1	·	-6.8	-8.4	·
COc1ccc(-c2nc(NCCCN(C)C)c3ccccc3n2)cc1	42.7*	87.2*	-14.8	78.7*	90.5*	-4.9	i
CC(C)c1ccccc1OCC(=O)NCC(c1cccs1)N1CCOCC1 (configuration not stated)	-3.5	·	1.7	-31.5	-18.5	4.2	·
Cc1cccc2sc(N(CCCN(C)C)C(=O)COc3ccc(Cl)cc3)nc12	-3.0	50.3*	10.2	19.7	·	-1.5	i
O=C(Cc1csc(NC(=O)Nc2cccc(Cl)c2)n1)NCc1cccnc1	-1.5	-7.3	-2.3	·	-1.5	4.8	·
Cc1ccc(C)c(NS(=O)(=O)c2cc(C(=O)NCc3ccccn3)ccc2Cl)c1	-3.6	·	-0.1	-13.0	-7.3	74.7	·
O=C(N/N=C/c1cccc([N+](=O)[O-])c1)c1cc[n+](CCO)cc1	-0.6	82.3*	5.3	13.3	18.5	-0.7	i
Cc1noc(C)c1NC(=O)N(C)C[C@@H]1Oc2ccc(NS(=O)(=O)c3c(C)noc3C)cc2CC(=O)N([C@@H](C)CO)C[C@H]1C	·	4.8	·	·	-10.0	0.1[16.7 µM]	·
CCC(=O)N1CCCCN2[C@H](CO)[C@H](c3ccc(C#Cc4ccccc4F)cc3)[C@@H]2C1	·	6.2	·	·	-9.6	-1.9[16.7 µM]	·
NCCCCCc1cn(CC(=O)NCCCCCCCCCCC(=O)N2CCNCC2)nn1	5.1	55.3*	0.8	·	-1.9	-4.8	i
CC1CCN(C(=O)c2[nH]cnc2C(=O)NCc2ccccc2)CC1	1.8	-15.7	20.2	·	4.8	8.2	·
COc1ccc(Cl)cc1NS(=O)(=O)c1cc(Br)cnc1N	1.9	-5.2	-2.9	-5.5	3.9	41.2	·
O=C1Nc2ccccc2/C1=N/N=C/c1cccc(O)c1	6.5	4.9	-6.1	-0.3	10.4	-6.4	·
COc1cc2sc3ccc(-c4ccc(CN5CCOCC5)cc4)cc3c(=O)c2cc1OC	-1.8	92.7*	-12.7	·	7.3	-3.9	i
O=C(NCCNC(=O)c1ccccc1)c1ccccc1	0.0	52.5*	0.6	0.1	19.0	-0.9	i
CCN(CC)CCN(C(=O)c1ccc(N2C(=O)CCC2=O)cc1)c1nc2cc3c(cc2s1)OCCO3	4.4	80.0*	2.8	-3.3	·	·	i
Cc1cc(OCCCN2CCC(C(O)(c3ccccc3)c3ccccc3)CC2)ccc1Br	·	54.7*	0.8	·	·	·	i
C[n+]1c(-c2ccc(C=NNC(=O)c3ccc(C(=O)NN=Cc4ccc(-c5cn6ccccc6[n+]5C)cc4)cc3)cc2)cn2ccccc21	1.6	94.1*	·	·	·	-0.2	26µM*
CCc1ccccc1NC(=O)CCNS(=O)(=O)c1cc(Br)cnc1N	-3.7	-2.5	5.9	-10.3	-4.5	4.1	·
COc1cccc(C#Cc2cnc3c(c2)C(=O)N([C@H](C)CO)C[C@H](C)[C@@H](CN(C)C(=O)C2CC2)O3)c1	·	-11.1	·	·	-0.9	0.1[16.7 µM]	·
CN(C)CC#Cc1ccc([C@H]2[C@H](CO)N3CCCCN(C(=O)C4CC4)C[C@@H]23)cc1	·	·	·	·	-2.0	-27.7[16.7 µM]	·
COCCCNc1nc(N)c([N+](=O)[O-])c(Nc2cc(OC)ccc2OC)n1	3.7	-9.9	-12.8	-2.1	3.3	-0.6	·
COc1cc2ccccc2cc1C(=O)N(CCN(C)C)c1nc2c(C)cccc2s1	-3.5	54.7*	-1.0	22.5	5.1	3.5	i
CCN(CC)CCCNC(=O)c1[nH]c2ccccc2c1Sc1ccc(Cl)cc1	-7.0	69.8*	-35.2	-2.3	-2.7	-2.1	i
SMILES	Glyco luc inh	RAD52 anneal inh	NRP1-CendR mod	FID counter	RAD54 inh	miR122 inh	DNA binder FP
COc1ccc2c(c1)OC[C@H]1[C@@H]2N2C(=O)[C@@H](C)NC(=O)[C@@]2(C)[C@H]1c1ccccc1	-0.3	3.3	4.6	·	2.1	2.8	·
COc1ccc(-c2c(-c3ccccc3)c(C(=O)C(=O)NCCCN(C)C)n3ccc4cc(OC)c(OC)cc4c23)cc1OC	-7.7	94.1*	-3.9	20.6	81.3*	-37.5	i
CCOC(=O)c1cnc2c(ccc3ccccc32)c1NCCN(C)C	9.5	79.3*	-13.7	45.5*	80.5*	-2.3	i
CCCCN(CC)CCNC(=O)CCC(=O)Nc1ccc2nc(N3CCN(C)CC3)cc(C)c2c1	2.0	81.0*	-12.7	41.1*	43.6	-2.4	i
Cc1cc(C)cc(N(C(=O)CNC(=O)c2ccco2)C(C(=O)NC2CCCCC2)c2cccnc2)c1 (configuration not stated)	0.9	-9.3	5.9	-26.1	-0.4	·	·
Cc1noc(C)c1NC(=O)N(C)C[C@@H]1OCCCC[C@H](C)Oc2ccc(NS(=O)(=O)c3ccc(Cl)cc3)cc2C(=O)N([C@@H](C)CO)C[C@@H]1C	·	4.3	·	·	-2.2	3.1[16.7 µM]	·
COc1cc2c(cc1OC)-c1cc3ccc(OC)c(OC)c3c[n+]1CC2	1.7	79.7*	-7.4	·	59.9*	-9.7	i
CN1CCN(c2nc(-c3ccc(Cl)s3)cs2)CC1	-2.2	51.4*	-4.7	3.7	·	-5.9	i
COCCCn1c(=O)/c(=C\c2ccc(OC(F)F)c(OC)c2)s/c1=C(/C#N)C(N)=O	0.4	-61.1	-106.3	-4.9	·	·	·
CN(C)c1cccc2cccc(N(C)C)c12	3.9	93.4*	12.7	-12.7	-4.1	-0.6	i
CCCCN(CCCNC(=S)NCCCc1cnc[nH]1)c1ccc(Br)cn1	0.9	55.4*	1.3	·	0.5	1.0	i
Cc1nn(CC(=O)NCCCN2CCCCC2)c(=O)c2cc(-c3ccccc3)nn12	0.6	-3.2	6.4	21.6	-2.7	1.2	·
CCCC1=Nc2cc(C(=O)NCCCN3CCN(C)CC3)ccc2Sc2ccccc21	-1.5	47.2	12.5	20.2	1.7	-3.7	·
CNC(C)C(=O)NC(C(=O)N1CCCC1C(=O)Nc1ccc2[nH]ccc2c1)C(C)C (configuration not stated)	7.2	95.6*	5.4	·	6.7	1.0	i
CCC(=O)N[C@@H]1C[C@@H]2O[C@H](CO)CC[C@@H]2O[C@@H]1CCc1ccc(-c2cccc(OC)c2)cc1	·	-10.7	·	·	·	·	·
CN1CCN(C(=O)C[C@H]2CC[C@H]3[C@H](COc4ccc(NC(=O)c5cscn5)cc4C(=O)N3C)O2)CC1	·	6.2	·	·	-3.5	-20.0[16.7 µM]	·
CS(=O)(=O)N1CC2(C1)[C@H](c1ccccc1)[C@H](CO)N2Cc1ccccn1	·	-2.4	·	·	·	·	·
Nc1ncnc2c1C(c1ccccc1)c1c(ccc3ccccc13)O2 (configuration not stated)	0.8	-9.2	-0.9	·	-4.7	13.5	·
CCN(CC)CCCNc1nc2ccccc2c2[nH]c3ccc(OC)cc3c12	-20.5	105.5*	-0.4	·	·	·	6.48µM*
CCCc1cn(CC[C@@H]2CC[C@H](NC(=O)C3CCOCC3)[C@H](CO)O2)nn1	·	8.0	·	·	-6.6	·	·
